Reference: PubChem BioAssay (NCI)
Compounds without any hit were thinned out: in the full panel of roughly 83,000, 20% have a hit.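 Activity criterion: percent growth below 10, measured after cells in 96-well plates were exposed to a single compound concentration for 48 hours.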 Unmarked numbers belong to inactive results. The source made the active and inactive calls.

Key:
Experiment in all cases: NCI-60 one-dose screen, 48 h (100 = growth as untreated, 0 = no growth, -100 = all killed)
Conditions in all cases: 10 µM unless noted
SK-MEL-2 melanoma = tested on: SK-MEL-2 melanoma
EKVX NSCLC = tested on: EKVX NSCLC
SN12C renal = tested on: SN12C renal
UO-31 renal = tested on: UO-31 renal
TK-10 renal = tested on: TK-10 renal
ACHN renal = tested on: ACHN renal
CAKI-1 renal = tested on: CAKI-1 renal
CCRF-CEM leukemia = tested on: CCRF-CEM leukemia
MOLT-4 leukemia = tested on: MOLT-4 leukemia
SR leukemia = tested on: SR leukemia
RPMI-8226 leukemia = tested on: RPMI-8226 leukemia
OVCAR-8 ovarian = tested on: OVCAR-8 ovarian
OVCAR-5 ovarian = tested on: OVCAR-5 ovarian
OVCAR-4 ovarian = tested on: OVCAR-4 ovarian
IGROV1 ovarian = tested on: IGROV1 ovarian
OVCAR-3 ovarian = tested on: OVCAR-3 ovarian
HS 578T breast = tested on: HS 578T breast
NCI/ADR-RES ovarian = tested on: NCI/ADR-RES ovarian
SK-OV-3 ovarian = tested on: SK-OV-3 ovarian
A498 renal = tested on: A498 renal

COc1ccc(C(c2cc(OC)c(OC)c(OC)c2)n2ccnc2)cc1O (stereo unspecified)
growth (SK-MEL-2 melanoma): 43.5%
growth (EKVX NSCLC): 30.2%
growth (SN12C renal): 37.6%
growth (UO-31 renal): 62%
growth (TK-10 renal): 52.9%
growth (ACHN renal): 42.4%
growth (CAKI-1 renal): 41.3%
growth (CCRF-CEM leukemia): 6.97% (active)
growth (MOLT-4 leukemia): 14%
growth (SR leukemia): 8.48% (active)
growth (RPMI-8226 leukemia): 18.9%
growth (OVCAR-8 ovarian): 10.3%
growth (OVCAR-5 ovarian): 71.1%
growth (OVCAR-4 ovarian): 73.6%
growth (IGROV1 ovarian): 36.4%
growth (OVCAR-3 ovarian): -9.52% (active)
growth (HS 578T breast): 29.1%
growth (NCI/ADR-RES ovarian): 12.1%

O=c1oc2c(Br)cc(Br)cc2cc1-c1cc(-c2ccc(-c3cc(-c4cc5cc(Br)cc(Br)c5oc4=O)nc(-c4cc5cc(Br)cc(Br)c5oc4=O)c3)cc2)cc(-c2cc3cc(Br)cc(Br)c3oc2=O)n1
growth (SK-MEL-2 melanoma): 101%
growth (EKVX NSCLC): 105%
growth (SN12C renal): 107%
growth (UO-31 renal): 80.6%
growth (TK-10 renal): 107%
growth (ACHN renal): 103%
growth (CAKI-1 renal): 110%
growth (CCRF-CEM leukemia): 101%
growth (MOLT-4 leukemia): 102%
growth (SR leukemia): 92.5%
growth (RPMI-8226 leukemia): 102%
growth (OVCAR-8 ovarian): 108%
growth (OVCAR-5 ovarian): 109%
growth (OVCAR-4 ovarian): 113%
growth (IGROV1 ovarian): 106%
growth (OVCAR-3 ovarian): 104%
growth (HS 578T breast): 90.7%
growth (NCI/ADR-RES ovarian): 98.1%

O=C1OCC2=C1C(c1cccc(C(F)(F)F)c1)c1cc3c(cc1N2CCO)CCC3 (stereo unspecified)
growth (SK-MEL-2 melanoma): 9.34% (active)
growth (EKVX NSCLC): 40.7%
growth (SN12C renal): 24.9%
growth (UO-31 renal): 35.5%
growth (TK-10 renal): 53.9%
growth (ACHN renal): 23.4%
growth (CAKI-1 renal): 26.9%
growth (CCRF-CEM leukemia): 6.63% (active)
growth (MOLT-4 leukemia): 7.83% (active)
growth (SR leukemia): 11.1%
growth (RPMI-8226 leukemia): 17.9%
growth (OVCAR-8 ovarian): 5.39% (active)
growth (OVCAR-5 ovarian): 36.1%
growth (OVCAR-4 ovarian): 52.3%
growth (SK-OV-3 ovarian): 5.48% (active)
growth (IGROV1 ovarian): 23.5%
growth (OVCAR-3 ovarian): -17.8% (active)
growth (HS 578T breast): 28%
growth (NCI/ADR-RES ovarian): 17.7%

O=C(Cc1ccc(F)cc1)c1ccccc1
growth (SK-MEL-2 melanoma): 114%
growth (EKVX NSCLC): 113%
growth (SN12C renal): 99.4%
growth (UO-31 renal): 95.6%
growth (TK-10 renal): 104%
growth (ACHN renal): 110%
growth (CAKI-1 renal): 106%
growth (A498 renal): 99.8%
growth (MOLT-4 leukemia): 93.1%
growth (SR leukemia): 100%
growth (RPMI-8226 leukemia): 95.9%
growth (OVCAR-8 ovarian): 104%
growth (OVCAR-5 ovarian): 122%
growth (OVCAR-4 ovarian): 109%
growth (SK-OV-3 ovarian): 108%
growth (IGROV1 ovarian): 107%
growth (OVCAR-3 ovarian): 129%
growth (HS 578T breast): 94%
growth (NCI/ADR-RES ovarian): 108%

O=C(/C=C/c1ccc(F)cc1)Nc1ncc(Cc2ccc(F)cc2)s1
growth (SK-MEL-2 melanoma): 32.3%
growth (EKVX NSCLC): 32.1%
growth (SN12C renal): 50.6%
growth (UO-31 renal): 39%
growth (TK-10 renal): 47.2%
growth (ACHN renal): 32.5%
growth (CAKI-1 renal): 27.5%
growth (A498 renal): 21.8%
growth (MOLT-4 leukemia): 30.9%
growth (SR leukemia): 25.2%
growth (RPMI-8226 leukemia): 44.9%
growth (OVCAR-8 ovarian): 51.9%
growth (OVCAR-5 ovarian): 62.8%
growth (OVCAR-4 ovarian): 64.3%
growth (IGROV1 ovarian): 46.8%
growth (OVCAR-3 ovarian): 12.4%
growth (HS 578T breast): 23%
growth (NCI/ADR-RES ovarian): 35.5%

O=C(CCCCCCCCC(=O)N/N=C\c1ccccc1O)N/N=C\c1ccccc1O
growth (SK-MEL-2 melanoma): 32%
growth (EKVX NSCLC): 26.3%
growth (SN12C renal): 21.6%
growth (UO-31 renal): 13.2%
growth (TK-10 renal): 46.4%
growth (ACHN renal): 14.7%
growth (CAKI-1 renal): 9.16% (active)
growth (CCRF-CEM leukemia): 10.8%
growth (MOLT-4 leukemia): 15%
growth (SR leukemia): 13.5%
growth (RPMI-8226 leukemia): 32.8%
growth (OVCAR-8 ovarian): 25.5%
growth (OVCAR-5 ovarian): 67.5%
growth (OVCAR-4 ovarian): 15.9%
growth (SK-OV-3 ovarian): 36.9%
growth (IGROV1 ovarian): 29.6%
growth (OVCAR-3 ovarian): 39.8%
growth (HS 578T breast): 46.8%
growth (NCI/ADR-RES ovarian): 14.1%
